Bioassay records: PubChem, National Center for Advancing Translational Sciences (NCATS)
This is one part of a sample in which hits are shown more often than they occur.
nsP2pro inh = blocks chikungunya virus nsP2 protease peptide cleavage; 31,000 tested, 1.1% active; Potency, µM (top dose mostly 24.9 µM), without a hit: at the highest dose activity change, negative = inhibition, most hits filed as inhibitors; AID 1964107; FRET peptide cleavage, nsP2pro, fluorescence 1 h; Q8JUX6; further: nearly all actives have a fitted effect of over 60% in size
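Purified recombinant nsP2pro (150 nM final) in 10 mM Tris-HCl pH 8.0 with 0.01% Tween 20 was preincubated 15 min at room temperature with compound (7 concentrations, up to 25 uM). FRET peptide 2 substrate (2.5 uM final) was then added; fluorescence was read after 1 h.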
CHIKV nsP2 cell = secondary cell-based test for CHIKV nsP2 protease inhibitors. shares compounds with nsP2pro inh. cell-based CHIKV nsP2 protease reporter assay. Potency, µM (titrated, usually from 51.1 µM), inactives show top-dose activity change, negative = inhibition, actives largely listed as inhibitors. 450 tested, 10% active; further: nearly all actives have a fitted effect of over 70% in size
NSP2 full ctr = inhibits full-length CHIKV NSP2 enzyme; 410 tested, 39% active; AID 1964101; Potency, µM (doses to about 50.7 µM), without a hit: at the highest dose activity change, negative = inhibition, most hits filed as inhibitors; shares compounds with nsP2pro inh; Full-length CHIKV NSP2 protease enzymatic counterscreen; further: nearly all actives have a fitted effect of over 65% in size
Furin counterscr = selectivity counter-screen for CHIKV nsP2 protease inhibitors: human furin | shares compounds with nsP2pro inh | Potency, µM (titrated, usually from 50.6 µM), for the others: at the top dose activity change, negative = inhibition, actives largely listed as inhibitors | Recombinant human furin enzymatic counterscreen, fluorogenic substrate | AID 1964102 | 410 tested, 6% active
Target sequence (P09958 whole entry, looked up): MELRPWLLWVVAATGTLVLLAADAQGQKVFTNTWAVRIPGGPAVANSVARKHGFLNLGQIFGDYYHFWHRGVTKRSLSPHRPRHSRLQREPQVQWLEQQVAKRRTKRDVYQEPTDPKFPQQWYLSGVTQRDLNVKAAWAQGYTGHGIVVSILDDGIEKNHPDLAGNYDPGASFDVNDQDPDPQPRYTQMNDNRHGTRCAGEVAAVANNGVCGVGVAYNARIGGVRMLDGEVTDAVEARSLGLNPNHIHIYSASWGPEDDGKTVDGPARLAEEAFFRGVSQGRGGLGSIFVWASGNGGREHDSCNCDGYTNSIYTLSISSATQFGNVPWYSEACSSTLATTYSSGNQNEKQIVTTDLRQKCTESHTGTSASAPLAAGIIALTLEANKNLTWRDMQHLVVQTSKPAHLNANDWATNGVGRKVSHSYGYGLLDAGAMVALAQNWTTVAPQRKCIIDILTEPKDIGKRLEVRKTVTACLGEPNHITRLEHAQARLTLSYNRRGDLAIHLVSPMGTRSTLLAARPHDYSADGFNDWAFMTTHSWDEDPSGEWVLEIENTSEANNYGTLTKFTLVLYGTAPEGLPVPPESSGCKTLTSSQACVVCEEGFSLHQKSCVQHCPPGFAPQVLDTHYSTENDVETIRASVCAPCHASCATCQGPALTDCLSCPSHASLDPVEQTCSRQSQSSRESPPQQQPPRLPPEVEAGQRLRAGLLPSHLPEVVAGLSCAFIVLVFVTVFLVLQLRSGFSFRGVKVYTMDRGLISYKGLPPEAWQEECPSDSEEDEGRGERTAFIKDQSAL
NS23 peptide cs = selectivity test for CHIKV nsP2 protease inhibitors: endogenous NS2/3 peptide. shares compounds with nsP2pro inh. Purified CHIKV nsP2 protease, endogenous NS2/3 peptide cleavage. Potency, µM (top dose mostly 51 µM), without a hit: at the top dose activity change, negative = inhibition, actives largely listed as inhibitors. 410 tested, 34% active. AID 1964103; further: nearly all actives have a fitted effect of over 55% in size
Papain cs = inhibits papain in a CHIKV nsP2 protease selectivity counterscreen; shares compounds with nsP2pro inh; purified papain protease activity, enzymatic inhibition; Potency, µM (titrated, usually from 51 µM), without a hit: top-dose activity change, negative = inhibition, usual class: inhibitors; 410 tested, 5% active; AID 1964104
nsP2pro confirm = confirmation of CHIKV nsP2 protease inhibitors; shares compounds with nsP2pro inh; Potency, µM (top dose mostly 25.5 µM), inactives show at the highest dose activity change, negative = inhibition, usual class: inhibitors; 410 tested, 43% active; CHIKV nsP2 protease enzymatic activity, qHTS; further: nearly all actives have a fitted effect of over 75% in size
HCV NS3 4A cs = selectivity counter-screen for CHIKV nsP2 protease inhibitors: HCV NS3/4A; shares compounds with nsP2pro inh; HCV NS3/4A protease biochemical counterscreen; Potency, µM (top dose mostly 50.9 µM), most hits filed as inhibitors; 410 tested, 20% active; further: nearly all actives have a fitted effect of over 55% in size
Active calls of the source: *; i = inactive; ? = inconclusive; ! = a repeat was not active; [ ] = remark or other dose. The call rests on the fitted dose curve. On the % scale 0 is the no-effect control and ±100 the full control effect; potency means the concentration at half of the fitted maximal effect.

SMILES | nsP2pro inh | others
Cc1cccc(C(=O)Nc2ccc(N3CC=C(c4ccccc4C)CC3)c(C(=O)O)c2)c1 | 9.53µM* | CHIKV nsP2 cell=30.4%;NSP2 full ctr=2.06µM*;Furin counterscr=?;NS23 peptide cs=7.3µM*;Papain cs=1.4%;nsP2pro confirm=5.04µM*;HCV NS3 4A cs=1.63µM*
FC(F)(F)c1cccc(N2CCN(C(=S)Nc3ncnc4ccccc34)CC2)c1 | 4.7%
O=C1COc2c(CCNCCN(C(=O)CCNCCc3ccc(Cl)c(Cl)c3)C3CCCCC3)ccc(O)c2N1 | 46.6%
N#Cc1ccc(N2C[C@@H]3OCC(=O)N(CC4CCCCC4)[C@@H]3C2)nc1 | -2.9%[39.2 µM]
CC(=O)O[C@H]1C[C@@H](O)C(C)(C)C2C[C@@H](OC(C)=O)[C@]3(C)C(CC[C@@]4(C)[C@H](c5ccoc5)OC(=O)[C@H]5O[C@]543)[C@]21C (some centres undefined) | -25.0%[10 µM]
Fc1cc(Nc2nc(-c3ccncc3)nc3ccccc23)ccc1OC(F)(F)F | -8.0%
CCOc1ccccc1NC(=O)C1=C(C)Nc2ncnn2C1c1sccc1C (centres undefined) | -14.9%
C[C@H]1O[C@@H](O[C@H]2CC[C@@]3(C)C(CC[C@]4(C)[C@@H]3C=CC3=C5CC(C)(C)CC[C@]5(CO)[C@H](O)C[C@@]34C)[C@]2(C)CO)[C@H](O)[C@@H](O[C@@H]2O[C@H](CO)[C@@H](O)[C@H](O)[C@@H]2O)[C@H]1O (some centres undefined) | -0.3%
C[S+](=O)([O-])NC1CCCN(Cc2ccc(-c3cncnc3)cc2)C1 (centres undefined) | -6.7%
CNc1oc(-c2cccc(Cl)c2)nc1C#N | 3.6%
Cc1cc(C)nc(NC(=S)N2CCN(c3cncnc3)CC2)c1 | 2.6%
O=C(O)CCSC[C@H]1O[C@@H]2O[C@H]3[C@H](O)[C@@H](O)[C@@H](O[C@H]4[C@H](O)[C@@H](O)[C@@H](O[C@H]5[C@H](O)[C@@H](O)[C@@H](O[C@H]6[C@H](O)[C@@H](O)[C@@H](O[C@H]7[C@H](O)[C@@H](O)[C@@H](O[C@H]8[C@H](O)[C@@H](O)[C@@H](O[C@H]9[C@H](O)[C@@H](O)[C@@H](O[C@H]1[C@H](O)[C@H]2O)O[C@@H]9CSCCC(=O)O)O[C@@H]8CSCCC(=O)O)O[C@@H]7CSCCC(=O)O)O[C@@H]6CSCCC(=O)O)O[C@@H]5CSCCC(=O)O)O[C@@H]4CSCCC(=O)O)O[C@@H]3CSCCC(=O)O | 192.1%
CNc1nc2c(s1)C(c1ccc(Cl)cc1)CC(=O)N2 (centres undefined) | 3.16µM* | CHIKV nsP2 cell=46.3%;NSP2 full ctr=2.91µM*;Furin counterscr=-10.4%;NS23 peptide cs=8.19µM*;Papain cs=23.4%;nsP2pro confirm=5.65µM*;HCV NS3 4A cs=i
Cc1ccc(C)c(NC(=O)Cn2c(=O)ccc3cc(S(=O)(=O)N4CCCC4)ccc32)c1 | -20.2%
CCCSS/C(CCO)=C(\C)N(C=O)Cc1cnc(C)nc1N | 8.81µM* | CHIKV nsP2 cell=-20.6%;NSP2 full ctr=16.3µM*;Furin counterscr=-0.6%;NS23 peptide cs=?;Papain cs=-5.8%;nsP2pro confirm=7.98µM*;HCV NS3 4A cs=i
C/C=C(\C)C(=O)O | 1.0%
O=C(NC1CCCCC1)N[C@H]1CO[C@H]2[C@@H]1OC[C@@H]2n1nnnc1-c1ccc2c(c1)OCO2 | 2.82µM* | CHIKV nsP2 cell=-10.8%;NSP2 full ctr=18.3µM*;Furin counterscr=16.3µM*;NS23 peptide cs=16.3µM*;Papain cs=-2.3%;nsP2pro confirm=4.49µM*;HCV NS3 4A cs=?
Cc1cc(-c2nnc3n2CCCCC3)c(C)n1-c1cccc2ccccc12 | -13.0%
COC(=O)N(C)Cc1cccc(N2CCN(C(c3ccccc3)c3ccccc3)CC2)c1 | -7.7%
Cn1sc(=O)n(Cc2ccccc2)c1=O | 6.24µM* | CHIKV nsP2 cell=?;NSP2 full ctr=11.6µM*;Furin counterscr=?;NS23 peptide cs=9.19µM*;Papain cs=-4.3%;nsP2pro confirm=4µM*;HCV NS3 4A cs=i
O=C(Nc1ccc(Cl)cc1)c1ccc2c(c1)N(Cc1ccccc1)CCS2 | -4.6%
CCN1CCN(CC(O)COc2cccc(CNCc3cnn(CC)c3)c2)CC1 (centres undefined) | i
Cc1ccsc1CN1CCc2[nH]nc(C(=O)N(C)C)c2C1 | 1.5%
CC/C=C/C(O)C(O)C1=C(C)C(=O)C2(O1)C(=O)NC(OC)(C(=O)c1ccccc1)C2O (centres undefined) | -2.8%[10 µM]
CCN(CC)C(=O)C(c1ccccc1)N1CCN(c2ccc(NC(=O)c3ccccc3-c3cccnc3)cc2F)CC1 (centres undefined) | 1.5%
SMILES | nsP2pro inh | others
CC1=C2CC(O)(C(C)(C)O)C(O[C@@H]3O[C@H](CO)[C@@H](O)[C@H](O)[C@H]3O)CC(C)C2CC1=O (some centres undefined) | 29.6%[10 µM]
CCC(=O)O[C@@H]1[C@@H](C)O[C@@H](O[C@H]2[C@H](N(C)C)[C@@H](O)[C@H](O[C@H]3[C@@H](CC=O)C[C@@H](C)[C@@H](OC(C)=O)/C=C/C=C/C[C@@H](C)OC(=O)C[C@@H](OC(=O)CC)[C@@H]3OC)O[C@@H]2C)C[C@]1(C)OC(C)=O | 26.4%
N#Cc1ccc(-c2ccc(CNc3ccc(N4CCCCC4)cc3)o2)cc1 | 3.55µM* | CHIKV nsP2 cell=?;NSP2 full ctr=-60.9%;Furin counterscr=-4.3%;NS23 peptide cs=?;Papain cs=-20.9%;nsP2pro confirm=?;HCV NS3 4A cs=1.83µM*
O=C(c1ccc(F)cc1)n1nc(-c2ccc(Cl)cc2)nc1NCc1ccco1 | -22.7%
O=C1CO[C@H]2CN(c3ncccn3)C[C@H]2N1CC1CCCCC1 | 2.24µM* | CHIKV nsP2 cell=-5.2%;NSP2 full ctr=-1.8%;Furin counterscr=?;NS23 peptide cs=23.7µM*;Papain cs=-0.6%;nsP2pro confirm=3.66µM*;HCV NS3 4A cs=9.43µM*
CCNC(=O)N[C@@H]1C=C[C@@H](c2c(C)nn(-c3ccc(OC)cc3)c2C)C1 | 0.5%[39.2 µM]
O=C(Nc1ccc2c(c1)N(C1CCCC1)C(=O)c1ccccc1S2)c1ccccc1F | -15.7%
Fc1cc(-c2nc(Nc3ccc(F)c(F)c3)c3ccccc3n2)ccn1 | i
CCOC(=O)N1CCN(Cc2nc3cc(NC(=O)c4cccc(C)c4)ccc3n2C(C)C)CC1 | 2.2%
Cc1ccnc(NC(=S)Nc2cccc(C(F)(F)F)c2)c1 | 1.8%
C[n+]1c2cc(N)ccc2cc2ccc(N)cc21 (tested in a mixture with another compound) | ? | CHIKV nsP2 cell=?;NSP2 full ctr=-4.5%;Furin counterscr=?;NS23 peptide cs=?;Papain cs=?;nsP2pro confirm=47.1%;HCV NS3 4A cs=i
COc1cccc(N2C(=O)NC(=NC3CCCCC3)C23CCCN(CC2CCCCC2)C3)c1 (centres undefined) | -18.3%
O=C1CCCC2=C1C(c1ccccc1)N=C(Nc1nc3ccccc3o1)N2 (centres undefined) | 3.9%
